Laboratory results as given in PubChem BioAssay (NCATS).
Results filed as inconclusive are left out. The source made the active and inactive calls. Calls follow the shape of the dose curve; as a rule, active = well fitted curve in the direction sought with a large enough effect; inconclusive = small, poorly fitted or top-dose-only effect, or another doubt; inactive = no such curve, though single readings can be large or run the other way.

Experiment: qHTS for Inhibitors of the vitamin D receptor (VDR): Hit Validation using a Texas Red Assay (AID 602201)
Settings: VDR coregulator binding, Texas Red fluorescence polarization, agonist-bound VDR ligand-binding domain; series mostly up to 57.1 µM
Method in brief: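 After a 2-hour room-temperature incubation, polarization of Texas-Red emission was read (Ex 595 nm/Em 615 nm). Final mix contained 7 nM Texas Red, 1.5 uM VDR-LBD and LG19078.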
Potency is read from the fitted curve at half-maximal effect.

| SMILES | Potency |
| --- | --- |
| O=C1/C(=C/c2cccnc2)CCC/C1=C\c1cccnc1 | 31.6 µM (active) |
| CCOC(=O)/C(=C\c1cccc(O)c1)c1nc2sc(C)c(C)c2c(=O)[nH]1 | inactive |
| CC(NC(=O)c1sc2cc([N+](=O)[O-])ccc2c1Cl)C(C)(C)C (configuration not stated) | 3.55 µM (active) |
| O=C1ON=C(c2ccccc2)/C1=C/c1ccc(O)cc1 | inactive |
| O=C(NC1CCCCCC1)C(=S)N1CCOCC1 | inactive |
| COc1cc(/C=C2\C(=O)ON=C2c2ccccc2)cc(Cl)c1O | inactive |
| CN1C(=O)C(Cl)(Cl)C(=O)c2ccccc21 | inactive |
| O=C(Nc1nc(-c2ccccn2)cs1)c1cc(Cl)ccc1[N+](=O)[O-] | inactive |
| O=C(CCS(=O)(=O)c1nc(-c2cccs2)cc(C(F)(F)F)n1)Nc1cc(Br)ccc1O | 5.62 µM (active) |
| O=[N+]([O-])c1ccccc1-c1ccc(C(=S)N2CCCC2)o1 | inactive |
| O=C(COc1ccc(Cl)cc1)Nc1sc2c(c1C(=O)Nc1cccc(Cl)c1)CCCC2 | 8.91 µM (active) |
| O=C(/C=C/c1cccnc1)c1ccc([N+](=O)[O-])cc1 | 3.16 µM (active) |
| COc1ccc(Cl)cc1NC(=O)CCS(=O)(=O)c1nc(-c2cccs2)cc(C(F)(F)F)n1 | 11.2 µM (active) |
| Cc1ccc(NC(=O)c2nc(S(=O)(=O)Cc3ccccc3F)ncc2Cl)cc1 | 2.82 µM (active) |
| Cc1cccc(/C=C/C(=O)c2ccc([N+](=O)[O-])o2)c1 | 1.78 µM (active) |
| Cc1cc2nc3ccc(N(C)C)cc3nc2cc1N | 3.55 µM (active) |
| Cc1cccc2c1N(CCCOc1ccccc1)C(=O)C2=O | inactive |
